Screens deposited in PubChem BioAssay by National Center for Advancing Translational Sciences (NCATS).
SARS PLP yeast = qHTS of Yeast-based Assay for SARS-CoV PLP. S. cerevisiae expressing SARS-CoV PLpro, growth rescue. actives 0.19% (n = 330,000). Potency, µM (doses to about 32.9 µM), for inactives: at the highest dose activity, positive = growth rescue, usual class: activators; also: potency is read from the fitted curve at half-maximal effect; 0% is about no effect; nearly all actives have a fitted effect of over 55% in size
Pf growth 48h = Primary qHTS for delayed death inhibitors of the malarial parasite plastid, 48 hour incubation | actives 5.9% (n = 310,000) | P. falciparum luciferase growth in erythrocytes, 48 h | Potency, µM (titrated, usually from 28.7 µM), for inactives: at the highest dose activity change, negative = inhibition, most hits filed as inhibitors; active = well fitted inhibition curve with a large enough effect; inconclusive = small, poorly fitted or top-dose-only effect, or another doubt; inactive = no such curve, though single readings can be large or run the other way; also: potency is read from the fitted curve at half-maximal effect; % is scaled to controls: 0 for no effect and ±100 for the full control effect
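Growth was read as firefly luciferase luminescence after a 48 h, 37 C, 5% CO2 exposure of compounds to reporter-bearing P. falciparum cultures (0.1% parasitemia, 2% hematocrit final) in Albumax-supplemented RPMI 1640.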
Shiga toxin inh = A qHTS for Small Molecule Inhibitors of Shiga Toxin | Vero cells, Shiga toxin protein synthesis inhibition reporter | inhibition, % at 38.7 µM | actives 9.2% (n = 290,000); in the data active = inhibition mostly above about 28%, no sharp cut-off; inactive = mostly below about 43%; also: 0% is about no effect
Pf growth 96h = Primary qHTS for delayed death inhibitors of the malarial parasite plastid, 96 hour incubation; Potency, µM (titrated, usually from 28.7 µM), for inactives: at the top dose activity change, negative = inhibition, actives largely listed as inhibitors; P. falciparum luciferase reporter growth, 96 h; actives 6.9% (n = 320,000); active = well fitted inhibition curve with a large enough effect; inconclusive = small, poorly fitted or top-dose-only effect, or another doubt; inactive = no such curve, though single readings can be large or run the other way; also: potency is read from the fitted curve at half-maximal effect; % is scaled to controls: 0 for no effect and ±100 for the full control effect
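Infected RBCs, 2% Hct / 0.05% parasitemia final; luciferase-reporter P. falciparum; cpd 96 h, 37 C, 5% CO2; luciferase detection reagent; luminescence.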
Cycloheximide cs = Cycloheximide Counterscreen for Small Molecule Inhibitors of Shiga Toxin; cell reporter, cycloheximide protein synthesis inhibition counterscreen; max response, %; actives 12% (n = 300,000); in the data active = max response mostly above about 13%, no sharp cut-off; inactive = mostly below about 14%; also: read at 38.3 µM for the half of the compounds with a filed dose; 0% is about no effect
NS1 function inh = qHTS Assay for Inhibitors of Influenza NS1 Protein Function. actives 0.4% (n = 270,000). Potency, µM (doses to about 46.1 µM), inactives show top-dose activity, positive = more growth. AID 2326, 2010; also: potency is read from the fitted curve at half-maximal effect; actives are rising curves; nearly all actives have a fitted effect of over 50% in size
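A cell-based growth assay was used: compounds that relieve NS1-induced slow growth of budding yeast raise OD600. Assay medium was yeast nitrogen base with ammonium sulphate and -URA supplement, pH 6.0, with 2% galactose.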
Numbers without * were called inactive. Most compounds without a hit are left out; they make up all but 21% or so of the library. Unless noted, calls follow the shape of the full dose curve.

Screening Cc1ccc(NC(=O)c2cc(-c3ccc4c(c3)OCO4)on2)cc1 returned SARS PLP yeast -4%, Pf growth 48h 39%, Shiga toxin inh 23, Pf growth 96h 21%, Cycloheximide cs 8 and NS1 function inh -3%.
`O=C(c1nc2nc(-c3cccs3)cc(C(F)(F)F)n2n1)N1CCN(Cc2ccccc2)CC1` gave SARS PLP yeast -16%, Pf growth 48h inconclusive, Shiga toxin inh -5, Pf growth 96h 207%, Cycloheximide cs -4 and NS1 function inh -6%.
For C/C(Cn1cnc([N+](=O)[O-])n1)=N/NC(=O)COc1ccccc1Cl the results were SARS PLP yeast 3%, Pf growth 48h 2%, Shiga toxin inh 9, Pf growth 96h 55%, Cycloheximide cs 7 and NS1 function inh 10%.
Screening CC(/C=N/NC(=O)c1ccccc1F)c1ccccc1 (stereo unspecified) returned SARS PLP yeast -1%, Pf growth 48h 42%, Shiga toxin inh 165*, Pf growth 96h 9%, Cycloheximide cs 30* and NS1 function inh -2%.
COc1ccc(C(=O)OCC#CCSc2nnc(-c3cccc4ccccc34)o2)cc1 was read as SARS PLP yeast -5%, Pf growth 48h 17% and Pf growth 96h 2%.
For CC(Sc1nnnn1C)C(=O)Nc1ncc(Cl)cc1Cl (stereo unspecified) the results were SARS PLP yeast 0%, Pf growth 48h 27% and Pf growth 96h -25%.
Screening N/C(=N\OC(=O)c1ccc2c(c1)OCO2)c1cccc(Br)c1 returned SARS PLP yeast -6%, Pf growth 48h 36%, Shiga toxin inh 87*, Pf growth 96h 1%, Cycloheximide cs 30* and NS1 function inh -68%.
For COc1ccc(NCc2nnc(SCC(=O)c3ccc(OC)cc3)n2C)cc1 the results were SARS PLP yeast -19%, Pf growth 48h inconclusive, Shiga toxin inh 28, Pf growth 96h 40%, Cycloheximide cs 34* and NS1 function inh -13%.
Screening O=S(=O)(c1ccc2c(c1)OCCO2)N1CCN(c2nc(-c3cccnc3)nc3ccccc23)CC1 returned SARS PLP yeast 0%, Pf growth 48h inconclusive, Shiga toxin inh -19, Pf growth 96h inconclusive, Cycloheximide cs -4 and NS1 function inh 4%.
For CCOc1ccc(NC(=O)CN(C)C(=O)CC2CCCC2)cc1OCC the results were SARS PLP yeast -1%, Pf growth 48h inconclusive and Pf growth 96h 13µM*.
For CC(C)N1CCN(Cc2ccc(OC3CCCC3)cc2)CC1CCO (stereo unspecified) the results were SARS PLP yeast -13%, Pf growth 48h -13%, Shiga toxin inh -8, Pf growth 96h 12µM*, Cycloheximide cs -4 and NS1 function inh 12%.
Cc1cccc(Nc2ncnc3ccc(Br)cc23)c1 was read as SARS PLP yeast -4%, Pf growth 48h inconclusive, Shiga toxin inh -15, Pf growth 96h 0%, Cycloheximide cs -2 and NS1 function inh -48%.
`COc1ccc(N=c2scc(-c3ccc(S(=O)(=O)N4CCOCC4)cc3)n2CCCO)cc1` gave SARS PLP yeast 2%, Pf growth 48h 12µM*, Shiga toxin inh -3, Pf growth 96h -16%, Cycloheximide cs 2 and NS1 function inh -51%.
For CCN1CCCc2cc(CN(CCN3CCOCC3)C(=S)Nc3cccc(C)c3)ccc21 the results were SARS PLP yeast 5%, Pf growth 48h inconclusive, Shiga toxin inh 24, Pf growth 96h 12µM* and Cycloheximide cs 7.
For CC(C)N(C(=O)C[n+]1ccsc1N)c1ccccc1 the results were SARS PLP yeast 2%, Pf growth 48h 9%, Shiga toxin inh 20, Pf growth 96h 0% and Cycloheximide cs 1.
Screening CCOC(=O)c1cnc(-n2nc(C)cc2C)nc1NC1CCCCC1 returned SARS PLP yeast -33%, Pf growth 48h 1.7µM*, Shiga toxin inh -22, Pf growth 96h -1%, Cycloheximide cs -4 and NS1 function inh -252%.
`CCN1/C(=C\C(=S)Nc2ccccc2)Sc2ccccc21` gave SARS PLP yeast -2%, Pf growth 48h -3%, Shiga toxin inh 56*, Pf growth 96h 24%, Cycloheximide cs 31* and NS1 function inh 3%.
Screening CCOc1ccc2c(c1)sc(N)[n+]2Cc1cc(C)cc2cccnc12 returned SARS PLP yeast 8%, Pf growth 48h 9.3µM*, Shiga toxin inh -14, Pf growth 96h 1.9µM*, Cycloheximide cs -7 and NS1 function inh -24%.
